Tested on: VDR:RXRa (NR concentration 270 nM, RXRa partner concentration 90 nM)
Experiment: PBM binding z-score (relative to random genomic background probes); higher = stronger binding; sequences stand for … in GC…GCGATTGACAGCGTAGAATGAAGG
Method in brief: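 Each nuclear receptor dimer, without ligand, was incubated for 1 h on custom Agilent 4×180K protein-binding microarrays. Binding was detected with antibodies against each partner (one per run), and scanned fluorescence was regression-normalized. The binding z-scores are referenced to random human genomic background probes.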

Point of comparison: CGAACTAGGTCATAACAGGACAGTGAAGGATGAT, PBM binding z-score 1.89. Against it:
- TCGAGTAGGTTAGGGGCATTGAGAATGGCGTCGA — lower, 0.491
- TCGTATAGGTAAACAGGTGAAAGTCCGTAAGTTA — lower, 0.883
- CTCGAAAGGTCGGATGAGGTGAGTATACGGATAA — higher, 2.74
- CAAACTAGATCAAGGTCAAAGTCGGTTTGTGCCA — higher, 4.12
- CATAGCAGGCCAATCTGGGTCACTCAAGGCTTGA — lower, 0.95
- AGAATGAGGTTATACGAAGATCAGGGAAGAAAGT — lower, 1.13
- GCTGCTAGGTGAACTGATGGTCAGCTAAAGCTCG — lower, -0.124
- CGACCTAGGTCAGAACAGGACAGTGAAGGATGAT — lower, 1.05
- TCGGGTAGGTTAGTCGGGGCATTCAGCCAACATA — higher, 2.88
- CATACATGGTCAGCTAGGCCAGAGTAGGGACGGC — lower, -0.459
- TCTATTAGTTGAAGGGCAACCAACGAGTCCGTTT — lower, 1.11
- CAAACTAGGTCACGAAAGGTGAAAGTCGAATGAC — higher, 4.19
- GCAGACAGGTGACACGCAGGTAACTCAGGGTGGC — lower, -0.517
- AGAATGAGGTTAAGATCAGGTAAACAGAATACAT — lower, 1.49
- CCTACTGGGCCAAAGGTCATTGAATCCAATGCTC — higher, 4.86
- TCGAGTTGGTCAAAGGTCACACACTCGAAATGCG — higher, 5.56
- TCCTATAGGTAATACAGGTGAAAGTCGGCATCTA — lower, 0.718
- GATACAGGGTCAGCTAGAGCCCAGAGTATGGAAA — higher, 2.26
- TCGAGTAGGTTAGGGGCATTTAGAATGGCGTCGA — lower, 0.556
- CGAACTAGGTCAAGGGCAGTGAATCTCCGCACGC — lower, 1.4
- TAGCCTAGGTCATGAGGGCCAGTATAGTGTCGGC — higher, 3.51
